Screening data: PubChem, National Center for Advancing Translational Sciences (NCATS)
Gal4-VP16 FLuc = inhibits Gal4-VP16 luciferase reporter, ROR gamma counter-screen; 310,000 compounds, 3.5% hits; Potency, µM (series often up to 53.6 µM), for the others: top-dose activity, negative = inhibition, actives largely listed as inhibitors; Drosophila S2 Gal4-VP16 UAS-luciferase, luminescence, 20 h;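 also: Gal4-VP16 expression switched on by copper sulfate through the metallothionein promoter; % is scaled to controls: 0 for no effect and ±100 for the full control effect; nearly all actives have a fitted effect of over 50% in size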
ELG1 repair inh = ELG1-dependent DNA repair inhibition; HEK293T ELG1-luciferase reporter, luminescence, 16 h; DNA damage induced by 5-fluorouridine; Potency, µM (series often up to 46.1 µM), inactives show at the highest dose activity change, negative = inhibition, actives largely listed as inhibitors; 330,000 compounds, 2.3% hits; also: % is scaled to controls: 0 for no effect and ±100 for the full control effect; nearly all actives have a fitted effect of over 55% in size
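Quantitative HTS, concentration-response format. 2,000 cells/well co-treated with 5-fluorouridine and compound, 16 hr in 5% CO2 at 37 °C; ONE-Glo luminescence read after 30 min.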
MCF10A rerep = inducers of DNA re-replication in MCF 10A breast cells; MCF 10A DNA re-replication, Hoechst nuclear intensity, 48 h; Potency, µM (highest dose often 46.1 µM), for the others: top-dose activity, positive = re-replication, actives largely listed as activators; 350,000 compounds, 2.9% hits; also: % of control where 0% means no effect; nearly all actives have a fitted effect of over 50% in size
SW480 rerep = induces DNA re-replication in SW480 colon adenocarcinoma cells | SW480 DNA re-replication, Hoechst DNA content imaging, 48 h | Potency, µM (series often up to 46.1 µM), for inactives: top-dose re-replication activation, usual class: activators | 340,000 compounds, 1.8% hits | AID 624297; also: % of control where 0% means no effect; nearly all actives have a fitted effect of over 55% in size
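Compounds, transferred as 23 nL by pin tool, were incubated with cells for 48 hr; DNA content per nucleus was then quantified by Hoechst staining and fluorescence plate imaging.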
RORg inh = blocks mouse ROR gamma transcriptional activity; P51450; Drosophila S2 Gal4-RORgamma UAS-luciferase reporter, 20 h; Potency, µM (series often up to 53.6 µM), without a hit: at the highest dose activity change, negative = inhibition, hits mostly inhibitors; 310,000 compounds, 5.4% hits; also: % is scaled to controls: 0 for no effect and ±100 for the full control effect; nearly all actives have a fitted effect of over 60% in size
Target sequence (P51450 whole entry, looked up, the tested form may be a part): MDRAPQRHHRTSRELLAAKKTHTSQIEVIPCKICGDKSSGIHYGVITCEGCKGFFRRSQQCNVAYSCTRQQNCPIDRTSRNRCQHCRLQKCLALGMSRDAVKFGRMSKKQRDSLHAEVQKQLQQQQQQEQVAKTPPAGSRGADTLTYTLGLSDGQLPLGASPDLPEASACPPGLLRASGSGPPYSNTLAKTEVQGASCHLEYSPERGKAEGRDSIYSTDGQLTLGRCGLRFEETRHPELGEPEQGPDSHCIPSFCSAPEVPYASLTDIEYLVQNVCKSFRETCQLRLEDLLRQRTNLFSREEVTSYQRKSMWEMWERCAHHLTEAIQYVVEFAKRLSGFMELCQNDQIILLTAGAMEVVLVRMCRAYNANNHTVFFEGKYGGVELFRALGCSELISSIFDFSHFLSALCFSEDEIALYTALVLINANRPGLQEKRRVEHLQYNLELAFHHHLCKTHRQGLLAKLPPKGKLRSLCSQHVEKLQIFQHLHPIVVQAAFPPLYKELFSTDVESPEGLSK
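Drosophila Schneider cells stably carrying a metallothionein-driven Gal4 DBD–ROR gamma fusion and a UAS-Photinus luciferase reporter were exposed to compound for 1 hr, then induced with copper sulfate (700 uM final) for 20 hr at ambient temperature before luminescence reading.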
* hit, by the source's call; u = inconclusive; x = no result given; [ ] = another dose, or the depositor's remark. Only some compounds are listed: those with a hit (about 10% of all), similar ones and a draw of the others. Calls follow the shape of the dose curve; as a rule, active = well fitted curve in the direction sought with a large enough effect; inconclusive = small, poorly fitted or top-dose-only effect, or another doubt; inactive = no such curve, though single readings can be large; an effect the other way counts as inactive or inconclusive. Potency is read from the fitted curve at half-maximal effect.

SMILES	Gal4-VP16 FLuc	ELG1 repair inh	MCF10A rerep	SW480 rerep	RORg inh
CC(=O)Nc1cccc(NC(=O)c2ccc(COc3ccccc3)cc2)c1	-22%	u	9%	u	-18%
COC(=O)c1ccc(CNC(=O)c2ccc(S(=O)(=O)N3CCCC(C)C3)cc2)cc1 (stereo not given)	x	4%	-1%	-5%	x
O=C(Nc1ccc(S(=O)(=O)N2CCCCC2)cc1)c1ccc(CN2CCOCC2)cc1	u	7.3µM*	u	-4%	u
O=C(CCN1CCOCC1)NNC(=S)NC(=O)c1ccc(Br)cc1	u	u	-2%	10%	11µM*
O=C(COC(=O)Cn1cnc2ccccc21)Nc1cc(S(=O)(=O)N2CCOCC2)ccc1Cl	0%	-5%	-11%	-12%	54%
Oc1[nH]c2ccccc2c1N=NC(=S)NCC1CCCO1 (stereo not given)	-10%	u	-25%	17%	-13%
C=CCNC(=O)/C(C#N)=C/c1c(N2CCN(c3cccc(Cl)c3)CC2)nc2c(C)cccn2c1=O	3%	-24%	21µM*	4%	-3%
CCCNC(=O)N1CCCC(C(N)=O)C1 (stereo not given)	-15%	-7%	2%	10%	-14%
CCN(CC)C(=O)c1ccc(Nc2nnc(-c3ccc(O)cc3)c3ccccc23)cc1	-23%	16µM*	0%	-13%	8%
COc1ccc(C(=O)NC(=S)N2CCCc3ccccc32)cc1OC	-14%	-13%	-1%	-8%	-44%
COc1ccc(C2CC(=O)Oc3cc(C)cc(C)c32)cc1 (stereo not given)	-14%	-10%	85%	u	35%
O=[N+]([O-])c1cccc2ccc(/C=C/c3cccc(Br)c3)nc12	3%	21%	20%	-1%	u
COc1ccc(CNc2nc(-c3ccccc3OC)nc3ccccc23)c(OC)c1	u	x	x	x	13µM*
Cc1cc(C)c(C#N)c(SCC(=O)Nc2nnc(-c3ccccc3)s2)n1	3%	13%	10µM*	1%	24%
O=C(CSc1nnc(-c2ccco2)n1Cc1ccccc1)NC(=O)NCc1ccccc1	-8%	18µM*	u	-1%	0%
COc1ccccc1OCCCC(=O)Nc1nnc(C2CCCO2)s1 (stereo not given)	-5%	8%	0%	2%	18%
Nc1c(C(=O)N2CCCCC2)sc2nc3c(cc12)CCCC3	5%	u	u	5%	9%
CC(C)SCc1cc(N2CCCC2)nc(-c2ccccc2)n1	-5%	-9%	0%	-7%	13µM*
Nc1ccc(Cl)c(S(=O)(=O)Nc2cccc(Cl)c2)c1	4%	7%	0.18µM*	-63%	19%
CCN(CC)S(=O)(=O)c1ccc(C)c(NC(=O)Cn2cnc3cc([N+](=O)[O-])ccc3c2=O)c1	u	16µM*	-1%	-11%	16%
CCCN1CCc2c(sc3nc(SCC)n(-c4ccccc4)c(=O)c23)C1	5%	-28%	u	5%	2%
CCCCCCn1nc(C(=O)Nc2nc3c(s2)CCCC3)c2ccccc2c1=O	-21%	u	u	-5%	10µM*
CCOc1cc(NC(=S)NCc2ccco2)c(OCC)cc1NC(C)=O	0%	-4%	6%	-2%	-22%
Cc1ccc(C)n1-c1ccc(C(=O)/C=C/N(C)C)cc1	4%	u	23µM*	u	-1%
O=C(COC(=O)c1ccco1)NC1CCCc2ccccc21 (stereo not given)	x	1%	-7%	-2%	x
SMILES	Gal4-VP16 FLuc	ELG1 repair inh	MCF10A rerep	SW480 rerep	RORg inh
CSc1ccc(/C=N/Nc2nc(C)cc(C)n2)cc1	u	u	3%	-4%	11µM*
Cn1c(/C(C#N)=C(\O)c2ccc(Cl)s2)nc2ccccc21	4.5µM*	u	-2%	-9%	2µM*
CC(=O)c1ccc(-c2ccc(-c3cc(=O)oc4c(C(C)C)ccc(C)c34)cc2)cc1	11µM*	u	u	-10%	u
Cc1c(N2C(=O)C(=O)/C(=C(/O)c3ccc(Br)cc3)C2c2cccnc2)c(=O)n(-c2ccccc2)n1C (stereo not given)	-3%	-14%	2%	0%	-2%
COc1ccccc1C(=O)NC(=O)COC(=O)c1oc2ccccc2c1C	x	14%	14%	-6%	x
CCOC(=O)[C@@H]1CCN(Cc2ccccc2)C[C@H]1c1ccccc1	1%	15%	10%	3%	1%
Cc1nn(Cc2c(Cl)cccc2Cl)c(C)c1NC(=O)c1cn(-c2ccccc2)nc1-c1ccccc1	u	u	4.5µM*	8.2µM*	u
Cc1onc(-c2ccccc2Cl)c1C(=O)Nc1ccccc1	-1%	-18%	5%	-4%	-39%
CCOc1cc(/C=C2\C(=O)N(Cc3ccc(C)cc3)C(C)=C2C(=O)OC)ccc1O	-3%	13µM*	u	u	53%
Cc1ccc(CC2CC(=O)N(c3nc4ccccc4n3C)C2=O)cc1 (stereo not given)	u	-2%	6%	-3%	13µM*
Cc1cccc(NC(=S)NC2CC3C=CC2C3)c1 (stereo not given)	11µM*	4%	-1%	-23%	5µM*
Cc1ccc(-c2cc(C(=O)N/N=C/c3c(C)nn(C)c3C)c3ccccc3n2)c(C)c1	-2%	-5%	u	-3%	-4%
CC1CCCC(NC(=O)COC(=O)c2ccc3ncsc3c2)C1C (stereo not given)	x	14%	0%	u	x
Cc1ccc(C(=O)NCC2CCCO2)cc1[N+](=O)[O-] (stereo not given)	5%	24%	1%	-4%	23%
CN(Cc1ccccc1)S(=O)(=O)c1ccc(C(=O)Nc2nnc(C3CC3)o2)cc1	0.56µM*	-18%	2%	u	0.28µM*
CCCCNC(=O)c1onc(CSc2ccc(F)c(F)c2)c1C(=O)NCCCC	x	x	u	-6%	x
c1ccc2nc(N3CCCC3)c(N3CCCCC3)nc2c1	x	x	21µM*	0%	x
O=Cc1ccc(-c2nc3ccccc3s2)o1	7.9µM*	u	3%	5%	4.5µM*
O=c1[nH]c(CSc2ncnc3sc(-c4ccccc4)cc23)nc2ccccc12	9%	6%	u	2%	-38%
CN1CCN(C2CCN(c3ccc(Nc4nnc(Cl)c(Nc5ccccc5S(C)(=O)=O)n4)c(OC(CF)CF)c3)CC2)CC1	x	-13%	3%	u	x
COc1cccc([C@@H]2Oc3ccc(OC)cc3C(=O)[C@H]2OC(=O)Nc2ccc(OC(F)F)cc2)c1	-6%	x	x	x	1%
COc1ccc(C2(O)CCN(Cc3nnnn3Cc3ccc(C)cc3)CC2)cc1	1%	-17%	21µM*	u	1%
C[C@H]1COC(=O)[C@H](NC(=O)OCC2c3ccccc3-c3ccccc32)C/C=C\C[C@H](CC(=O)N(CCO)Cc2ccccc2)C(=O)N1	x	26µM*	u	u	x
CCC1=C2CC[C@H]3C(=O)N(CC(=O)OC)C(=O)[C@H]3[C@H]2[C@@]2(Cc3ccccc3)C(=NCCOC)OC(=O)N2C1=O	2%	x	x	x	7%
O=S(=O)(Nc1ccc(O)c(Sc2nc3ccccc3s2)c1)c1ccc(F)cc1	u	-22%	u	-2%	88%
NS(=O)(=O)c1cccc(NC(=O)CSc2n[nH]c(-c3ccccc3Br)n2)c1	x	x	4%	-16%	x
CCS(=O)(=O)Nc1ccc(C2=NN(C(=O)c3ccco3)C(c3ccco3)C2)cc1 (stereo not given)	x	u	9.2µM*	u	x
C[C@H](CO)N1C[C@H](C)[C@@H](CN(C)S(C)(=O)=O)Oc2ccc(NS(=O)(=O)c3ccccc3)cc2C1=O	x	-2%	u	u	x
